Active and inactive are the calls of the source. How the source made its calls: active means hit-call score of the fitted dose curve at least 0.9, where 1 is the maximum; inactive means score below 0.9.

The assay is described as follows: CCTE_Shafer_MEA_acute_burst_percentage_std: CCTE's Neural Acute Assay for Standard Deviation of Burst Percentage, Shafer Lab (AID 2284018).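 Further: fitted in the negative direction so actives lower burst percentage SD.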 The method, then: CCTE_Shafer_MEA_acute assay is conducted using Axion Biosystems 48 well microelectrode array (MEA) plates and Maestro recording system. Each well of the MEA plate contains a grid of 16 microelectrodes embedded in the culture surface. Electrically active cells, such as neurons, can be cultured over the electrodes, and electrical activity in these cells can be recorded extracellularly. The spontaneous firing of neurons is captured from each electrode on a microsecond timescale providing both temporally and spatially precise data. […] The CCTE_Shafer_MEA_acute assay uses primary cultures of rat cortical neurons. As these cultures mature over time, neural networks develop functional activity and form cohesive networks in which electrical activity can be highly coordinated. Baseline 40-minute recordings are made on days post-plating 13 or 15, followed by a secondary 40-minute recording after chemical exposure.CCTE_Shafer_MEA_acute_burst_percentage_std is a component of the CCTE_Shafer_MEA_acute assay. It measures the percentage of spikes (action potential firing) in a single-electrode burst (temporally-clustered groups of spikes) as the number of spikes in bursts divided by the total number of spikes during a recording in a microelectrode array (MEA) using Axion Biosystems Maestro 768 channel amplifier with the AxIS adaptive spike detector. The standard deviation of the burst percentages across electrodes is calculated to report a well-level value. The recordings before and after chemical treatment are used to calculate a percent change in the standard deviation of the burst percentage in each well.Data from the assay component CCTE_Shafer_MEA_acute_burst_percentage_std was analyzed into 1 assay endpoint. This assay endpoint, CCTE_Shafer_MEA_acute_burst_percentage_std, was analyzed in the negative analysis fitting direction relative to DMSO as the negative control and baseline of activity. Using a type of functional reporter, gain or loss-of-signal activity can be used to understand electrical activity.
Spontaneous activity in the cortical cultures was recorded using an Axion Biosystems Maestro 768 channel amplifier and Axion Integrated Studios (AxIS) v1.8 (or later) software. The amplifier recorded from all channels simultaneously (gain = 1200 x; sampling rate = 12.5 kHz/channel): raw signals were filtered with a Butterworth band-pass filter (300-5000 Hz), which filters out slower local field potentials leaving only fast potentials, i.e., "spikes", arising from extracellular currents associated with action potentials (Pine 2006; Wheeler and Nam 2011). On-line spike detection of filtered signals was conducted with the AxIS adaptive spike detector, using a threshold of 8x the root mean squared (rms) noise on each channel. Any electrodes with rms noise levels greater than 5 uV were grounded (e.g., no data were recorded). Once grounded, an electrode was grounded for the duration of the experiment. All recordings were conducted at 37 C. Wells were deemed usable if on the day of the exposure >/= 10 electrodes were active (defined as >/= 5 spikes/min). On DIV 13 or 15, a minimum of three wells from one cortical culture preparation were treated with each compound (0.03-40 uM). Prior to recording baseline activity, each mwMEA plate was placed in the Maestro at 37 C and allowed to sit for 20 min while firing rates stabilized. Baseline activity (40 min) was recorded before the addition of each compound. An additional 40 min of spontaneous activity was recorded in the presence of each compound. Changes in network parameters relative to baseline were assessed following compound treatment.
For `CCOC(=O)C(C)OC(=O)c1cc(Oc2ccc(C(F)(F)F)cc2Cl)ccc1[N+](=O)[O-]` (stereo unspecified), the call was inactive.
For `COC(=O)N(C(=O)N1CO[C@@]2(C(=O)OC)Cc3cc(Cl)ccc3C2=N1)c1ccc(OC(F)(F)F)cc1`, the call was inactive.
On the same count and under the same terms, for `CCOc1nc(F)cc2nc(S(=O)(=O)Nc3c(Cl)cccc3Cl)nn12` the value was “inactive”.
On to `CC(C)=CC1C(C(=O)OCc2coc(Cc3ccccc3)c2)C1(C)C` (stereo unspecified), for which the AC50 was 20 µM (active).
With `CN/C(=N\[N+](=O)[O-])NCc1cnc(Cl)s1`, the compound was called inactive.
Same read-out and setting: for `CCOc1cc(C(C)(C)C)ccc1C1COC(c2c(F)cccc2F)=N1` (stereo unspecified) the value was “inactive”; for `CNC(=O)Oc1cccc2ccccc12`, “inactive”; for `CCCCC(O)(Cn1cncn1)c1ccc(Cl)cc1Cl` (stereo unspecified), “inactive”.
The same measure, in the same setting: with `Nc1c(Cl)c(F)nc(OCC(=O)O)c1Cl` the entry was “inactive”.
As for `CC(C)C1(C)N=C(c2ncccc2C(=O)O)NC1=O` (stereo unspecified), the compound was classed as inactive.
Still for that read-out and setting: for `O=C(Nc1ccccc1-c1ccc(Cl)cc1)c1cccnc1Cl` the value was “inactive”; for `CC1(C)CCC(=Cc2ccc(Cl)cc2)C1(O)Cn1cncn1` (stereo unspecified), “inactive”; for `Cn1c(-c2ccccc2)cc(-c2ccccc2)[n+]1C`, “inactive”.
The same measure, in the same setting: for `COP(=S)(OC)SCn1nnc2ccccc2c1=O` the value was “inactive”.
Still for that read-out and setting: with `CCCC(=NOCC)C1=C(O)CC(CC(C)SCC)CC1=O` (stereo unspecified) the entry was “inactive”; with `OC(c1ccc(Cl)cc1)(c1ccc(Cl)cc1)C(Cl)(Cl)Cl`, “inactive”.
As to `CC1(C)C(C=C(Cl)Cl)C1C(=O)OC(C#N)c1cccc(Oc2ccccc2)c1` (stereo unspecified), the compound was classed as inactive.
Same read-out and setting: for `N#CN=C1SCCN1Cc1ccc(Cl)nc1` the value was “inactive”.
Regarding `COCC(=O)N(c1c(C)cccc1C)C(C)C(=O)OC` (stereo unspecified), the call was inactive.
On to `N#Cc1c[nH]cc1-c1cccc2c1OC(F)(F)O2`, for which the half-maximal activity concentration (AC50) is 32.4 µM (active).
For the compound `Cc1nc(N(C)C)nc(OC(=O)N(C)C)c1C`, the compound was classed as inactive.
Take `C=C(C)CN(CC)c1c([N+](=O)[O-])cc(C(F)(F)F)cc1[N+](=O)[O-]`: the compound was classed as inactive.
With `Clc1nc(Cl)nc(Nc2ccccc2Cl)n1`, the result was inactive.
As for `CCCN(CC)CC1COC2(CCC(C(C)(C)C)CC2)O1` (stereo unspecified), the result was inactive.
Same read-out and setting: for `CC(C)N1C(=O)N(c2ccccc2)CSC1=NC(C)(C)C` the value was “inactive”; for `CC1(C)C(C(=O)OC(C#N)c2cccc(Oc3ccccc3)c2)C1(C)C` (stereo unspecified), “inactive”; for `Cc1c(COC(=O)[C@@H]2[C@H](/C=C(\Cl)C(F)(F)F)C2(C)C)cccc1-c1ccccc1`, “inactive”.
Still for that read-out and setting: for `CC(C)N1C(=O)c2ccccc2NS1(=O)=O` the value was “inactive”; for `CO/N=C(/C1=NOCCO1)c1ccccc1Oc1ncnc(Oc2ccccc2Cl)c1F`, “inactive”; for `Cc1ccc(N=CN(C)C=Nc2ccc(C)cc2C)c(C)c1`, “inactive”.
In the case of `CCOP(=O)(OCC)Oc1nc(Cl)c(Cl)cc1Cl`, the AC50 is 32.5 µM (active).

The values are drawn from PubChem BioAssay (EPA / NIEHS).
